In this test the test system is RARa homodimer (NR concentration 270 nM). Description: PBM binding z-score (relative to random genomic background probes); higher = stronger binding; sequences stand for … in GC…GCGATTGACAGCGTAGAATGAAGG
The procedure, abridged: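 Each nuclear receptor dimer, without ligand, was incubated for 1 h on custom Agilent 4×180K protein-binding microarrays. Binding was detected with antibodies against each partner (one per run), and scanned fluorescence was regression-normalized. The binding z-scores are referenced to random human genomic background probes.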
For CCGACTGGGGCATAAGGTTACTATAAGCCAGCCC, the PBM binding z-score was -0.358.
For CTCGAAAGGTCGGTTGAGGTGAGTACACGGATAA the value was -0.296; for AATACAGGGTCACTATGCCAGAGTAGGTACGAAT, 1.11; for TAGCCTAGGTCAGATCGGGCCTGTATACGCTATA, -0.734.
The figure for TATACAGGGTCAAAGGCCAGGGTACGAATGTCGA is 1.67; for TCTAGTTGGTCACGGAGGTCACACTCGACGGGTA it is 1.39.
As for AGTTAAAGTTCACTAGGTAACGTAAGATTCAGCT, the PBM binding z-score came out at 1.6.
For CCTTACGGGTCACTGACAGGTTATACCATTTGGA the value was 1.11; for ACCGAAAGGTCGTGAGGTGAGTATACAGAAAGGC, 0.0801.
With CGTCCAAGGTGAAGGTCAGTGAAAGAGACTCGAA, the PBM binding z-score came to 0.387.
The figure for ATCTCTAGGTAGGACTCAGTTCAGTGAAGAACGC is 1.12; for ACTATTAGTTGAGACGACGGCAACCGATAGGTTG it is 0.521.
For ATCACTAGGTAAGACTCAGTTCAGTGAAGAACGC the value was 1.03.
The sequence TCATATAGGTAAATGCTAGGTGTAAGTCCGATCT showed a PBM binding z-score of 1.01.
The figure for CTCGAAAGGTCGTGCTCAGGTGGGTATACCAAAC is 0.327; for AGAATGAGCTTATTAAGATCAGGGAATTGCGGTC it is -0.11.
TCTCGGAGGACACGACAGGTCAGAGCTCGACATC yielded a PBM binding z-score of 0.0819.
Sequence TCTTGTAGATCAGGCAGGTTAAGAAAGCCTGAGT gave a PBM binding z-score of 0.0377.
The figure for GATACAGGGTCAGCTAGAGGCCAAAGTATGGAAA is 0.349.
For CCTATTAGTTGACCATAAGGGTAACCGAAGCTCG the value was 2.48.
For ATCTCTAGGTAAAGATAGTTCAGTGGATGCAAAT the value was 1.18; for CAGCCTAGGTCAGTGCCAGTATAGGAGGAACGTT, -0.0242.
Take CGAACTAGGTCATTGACAGGACAGAGAATAGTAA: the PBM binding z-score was 0.528.
The figure for CGCACGAGGGCATGAGTTGATAGCAAATGCCGAT is -0.714; for ACAGACAGGTGAGTGAAGATAACTCAGCTGGACG it is 0.147.
The figure for GCGACTGGGGCATCCGCAGGTTACCATAACTTAA is -1.
The figure for ACTAGCAGGCCAAGTGTGGGTCACTCAAACAAAG is -1.55.
The sequence GATACAGGGTCAAGGCGAGAGTACGCGTATTGAT had a PBM binding z-score of 1.14.
For the sequence ACAGACAGGTGAGTAAAGGTAACTCAGCTGGACG, the PBM binding z-score was -0.0924.
For ACTAGTTGGTCAGCTGAGGTCACCCACAATTCGG the value was 1.52.
The figure for CCGAGTGGGGCAAGGTTACCATAACGCACAGCCA is -0.144; for CAAACTAGGTCAAGAGGTCAAAATCCGCTTCCCG it is 1.73.
The figure for CCGACTTGGGCATAAGGTTACCATAAGCCAGCCC is -0.32; for CGTTACGGGTCACTGACAGGTTATAGCATTTGGA it is 0.338; for CGAGCTAGGTCATCCAGGACAGTGAATACATTGA it is 0.298.
Take CCTAGTTGGTCAAGTTCACACACGCTATAGGTAC: the PBM binding z-score was 1.56.
Take CGTCCAAGGTCATAGGAGGTCAGTGTAGACAGAT: the PBM binding z-score was 1.57.
In turn, CCTAGTTGGTCAGCAGGTCACACACCGGATATGA yielded a PBM binding z-score of 1.34.
Consider CGTCCAAGGCCAGCAGGTCAGTGAAAGCGACGTG, for which the PBM binding z-score was -1.23.
The figure for TCTATTATTTGATTAGGGCAACCGAAACAGCGGA is 3.39.

The record behind these values is the supplement of paper PMC6555819.
